Tgondii IFNg = blocks Toxoplasma gondii growth in the presence of IFN-gamma | activity change, negative = inhibition, % (concentration not given with the values) | Toxoplasma gondii growth in IFN-gamma-treated host cells; stronger effect = lower value | 69,000 compounds, 3.8% hits | AID 1259416; in the data active = activity change below about -70%, passing the limit was not always enough;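 note: host cells are HeLa cells infected with Toxoplasma gondii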
Hits are given with their value; ! = repeats disagree. The entries come from a sample that favours hits as a whole.

How did CC[C@H](CC#N)OC(=O)N[C@@H](C)c1cccc(NC(=O)Nc2ccc(-c3cnco3)c(OC)c2)c1 do in these assays?
Tgondii IFNg: -81.9

How did Cc1noc(C)c1NC(=O)Nc1ccc2c(c1)C(=O)N([C@H](C)CO)C[C@@H](C)[C@@H](CN(C)S(=O)(=O)c1cccs1)OCCCC[C@H](C)O2 do in these assays?
Tgondii IFNg: inactive

What do the screens show for `O=C(c1ccco1)N1CCO[C@]2(CCC[C@H]2COc2cccnc2)C1`?
Tgondii IFNg: inactive

How did CCC(C)n1ncn(-c2ccc(N3CCN(c4ccc(OCC5COC(Cn6cncn6)(c6ccc(Cl)cc6Cl)O5)cc4)CC3)cc2)c1=O (stereo unspecified) do in these assays?
Tgondii IFNg: -95.1

What do the screens show for `Cc1cc2c(cc1-c1nccn1-c1ccc3cn[nH]c3c1)OCO2`?
Tgondii IFNg: -81.1

What do the screens show for `CC(C)(C)c1nc2ccccc2c2nnc(SCC(=O)c3ccc4c(c3)OCCO4)n12`?
Tgondii IFNg: inactive

How did CCC(C(=O)NCc1cc(Cl)c2c(c1)OCCCO2)n1nc(C)cc1C (stereo unspecified) do in these assays?
Tgondii IFNg: inactive

What do the screens show for `CCOc1ccccc1-c1nc(Cc2noc(-c3cccnc3)n2)c(C)o1`?
Tgondii IFNg: -79

Results for CCNC(=O)c1ccc(-c2nc(CN3CCN(c4ccccc4)CC3)c(C)o2)cc1 ?
Tgondii IFNg: inactive

How did Cc1ccc2c(c1C)-n1cccc1C1(CCN(S(=O)(=O)c3cccc(Cl)c3)CC1)N2 do in these assays?
Tgondii IFNg: inactive

How did O=C1CCCC2(CCCN(c3cccnc3)C2)N1 (stereo unspecified) do in these assays?
Tgondii IFNg: inactive

What do the screens show for `CC(=O)N1CCC(C(=O)NCc2ccccc2)(N(C(=O)c2ccccc2Br)c2ccc(C)cc2)CC1`?
Tgondii IFNg: inactive

Results for C[C@@H]1CCCCO[C@@H](CN(C)S(=O)(=O)c2ccc(Cl)cc2)[C@@H](C)CN([C@H](C)CO)C(=O)c2cc(NC(=O)Nc3ccc(C(F)(F)F)cc3)ccc2O1 ?
Tgondii IFNg: inactive

What do the screens show for `COc1ccc(Cl)cc1NC(=O)Cn1ncc2c(N3CCCC3)ncnc21`?
Tgondii IFNg: -81

What do the screens show for `CCN1c2cc(C)ccc2-n2cccc2C12CCN(C(=O)Nc1cc(F)ccc1F)CC2`?
Tgondii IFNg: inactive

How did COc1ccc(CNC(=O)C(CC(C)C)OC(=O)c2cccs2)cc1 (stereo unspecified) do in these assays?
Tgondii IFNg: inactive

How did Cc1cc(C)n(-c2ncnc3sc(-c4ccccc4)cc23)n1 do in these assays?
Tgondii IFNg: -94.4

What do the screens show for `Cc1ccc(NC(=O)CN2C(=O)CCc3cc(S(=O)(=O)N4CCC(C)CC4)ccc32)cc1F`?
Tgondii IFNg: inactive

Results for CCc1nc(C)c(C(=O)NC(C)c2n[nH]c(C)n2)o1 (stereo unspecified) ?
Tgondii IFNg: inactive

How did COCC(=O)N1CCCN(Cc2cnn3c(C)cc(C)nc23)CC1 do in these assays?
Tgondii IFNg: inactive

Results for Cc1noc(C)c1C(=O)Nc1ccc(Cl)cc1 ?
Tgondii IFNg: inactive

What do the screens show for `CC(=O)Nc1ccc(NC(=O)CN2C(=O)CCc3cc(S(=O)(=O)N4CCCCC4C)ccc32)cc1` (stereo unspecified)?
Tgondii IFNg: inactive

What do the screens show for `Cc1ccc(S(=O)(=O)Nc2ccc3c(c2)C(=O)N([C@H](C)CO)C[C@@H](C)[C@H](CN(C)S(=O)(=O)c2cccs2)OCCCC[C@H](C)O3)cc1`?
Tgondii IFNg: -131.1

How did O=C(CNC(=O)c1ccco1)Nc1cccc(-c2csc(-c3ccccc3)n2)c1 do in these assays?
Tgondii IFNg: inactive

How did Clc1cc2c(cc1-c1nccn1-c1ccc(Oc3nn[nH]n3)cc1)OCO2 do in these assays?
Tgondii IFNg: inactive

Results for COc1ccc(CC(=O)N2CCC[C@@H]2C(=O)NCCc2csc(-c3ccccc3)n2)cc1Cl ?
Tgondii IFNg: inactive

How did CC(C)c1ccc(C(NC(=O)CCc2ccccc2)c2ccc3cccnc3c2O)cc1 (stereo unspecified) do in these assays?
Tgondii IFNg: -102

What do the screens show for `Cc1cnccc1CN(C)C(=O)c1ccnc(N)c1`?
Tgondii IFNg: inactive

What do the screens show for `CC(C)c1nnc(CN2CCCC(N3CCCC3=O)C2)o1` (stereo unspecified)?
Tgondii IFNg: inactive

What do the screens show for `Clc1cccc(Cl)c1/C=C/c1ccn[nH]1`?
Tgondii IFNg: -88.8

What do the screens show for `COc1ccc(NC(=O)Cn2c(=O)ccc3cc(S(=O)(=O)N4CCC(C)CC4)ccc32)cc1`?
Tgondii IFNg: inactive

What do the screens show for `CN1CC2(CCN(C(=O)c3ccc4c(=O)n(C)cnc4c3)C2)OC1=O` (stereo unspecified)?
Tgondii IFNg: inactive

Results for O=C(c1ccc(OCCN2CCCCC2)cc1)c1c(-c2ccc(O)cc2)sc2cc(O)ccc12 ?
Tgondii IFNg: inactive

Results for CC/C(=C(/CC)c1ccc(O)cc1)c1ccc(O)cc1 ?
Tgondii IFNg: inactive

Results for COc1ccc(NC(=O)Cn2ncc3c(N4CCN(c5ccccn5)CC4)ncnc32)cc1Cl ?
Tgondii IFNg: inactive

How did COCC1CN(C(=O)N(C)C)Cc2nnn(C)c21 (stereo unspecified) do in these assays?
Tgondii IFNg: inactive

What do the screens show for `C=CCN(c1ccc(C(=O)N2CCC(C(=O)OCC)CC2)cc1)S(C)(=O)=O`?
Tgondii IFNg: inactive

How did CC(C)N(C)Cc1ncn2c1CN(C(=O)c1ccc[nH]1)CCC2 do in these assays?
Tgondii IFNg: inactive

What do the screens show for `Cc1ccc(CCCO)c(NCc2ccc3nc(NCCCN4CCOCC4)n(Cc4nc(C)ccc4O)c3c2)c1`?
Tgondii IFNg: inactive

How did Cc1sc(-c2nc(C(C)C)cs2)cc1S(=O)(=O)N1CCC(C)CC1 do in these assays?
Tgondii IFNg: -89

How did COc1ccccc1CNc1nc(-c2nnc(-c3cccc(Cl)c3)o2)nc2ccccc12 do in these assays?
Tgondii IFNg: inactive

What do the screens show for `CCc1nc(OCC(=O)Nc2ccccc2OC)c2ccccc2n1`?
Tgondii IFNg: inactive

What do the screens show for `Cc1cncc(C(=O)N2CCC3(CC2)CC(NC(=O)c2ccccn2)CO3)c1` (stereo unspecified)?
Tgondii IFNg: inactive

Results for COc1ccc(S(=O)(=O)N(C)C[C@H]2Oc3ccc(NC(=O)Nc4ccc(C(F)(F)F)cc4)cc3C(=O)N([C@H](C)CO)C[C@@H]2C)cc1 ?
Tgondii IFNg: inactive

What do the screens show for `CCCC(=O)Nc1cc(C(=O)N(CC)Cc2ccncc2)ccc1C`?
Tgondii IFNg: inactive

What do the screens show for `Cc1cccc(-c2nnc(-c3nc(NCCc4cnc[nH]4)c4ccccc4n3)o2)c1`?
Tgondii IFNg: inactive

What do the screens show for `CC(C)Cc1sc(N)nc1-c1ccc(P(=O)(O)O)o1`?
Tgondii IFNg: inactive

What do the screens show for `COc1ccccc1-n1cc(C(=O)N2CC(c3cccnc3)C2)cn1`?
Tgondii IFNg: inactive

What do the screens show for `Cc1cc(C)c2nc(C)cc(C(=O)Nc3ccccc3-c3ccccc3)c2c1`?
Tgondii IFNg: inactive

How did C=Cc1c(SC)sc(C(N)=O)c1C do in these assays?
Tgondii IFNg: inactive

Results for CCN1C[C@H]2CCCO[C@H]2[C@H](N(C)Cc2ccco2)C1 ?
Tgondii IFNg: inactive

How did Cc1noc(C)c1NC(=O)Nc1ccc2c(c1)C(=O)N([C@H](C)CO)C[C@@H](C)[C@H](CN(C)S(=O)(=O)c1cccs1)OCCCC[C@H](C)O2 do in these assays?
Tgondii IFNg: inactive

Results for CSc1ncccc1C(=O)N1CCc2c(c(C(=O)N3CCOCC3)nn2CCC(C)C)C1 ?
Tgondii IFNg: inactive

How did CCc1ccccc1-c1cncc(C(N)=O)c1 do in these assays?
Tgondii IFNg: inactive

What do the screens show for `CCCN1C(=O)CCc2cc(NC(=O)c3cc4ccccc4[nH]3)ccc21`?
Tgondii IFNg: inactive

Results for C[C@@H](NC(=O)[C@H]1[C@H](CO)[C@H]2Cn3c(ccc(-c4ccccc4)c3=O)[C@H]2N1C)c1ccccc1 ?
Tgondii IFNg: inactive

How did CC(C)(C)S(=O)N1Cc2cc(C(=O)NCc3ccc(Oc4ccccc4)cc3)nc(-c3cccc(C#CCC4CCCC4)c3)c2[C@@H]1CCO (stereo partly specified) do in these assays?
Tgondii IFNg: inactive

Results for Cc1ccsc1CN1C[C@H]2CCC[C@]2(COCC(=O)N(C)C)C1 ?
Tgondii IFNg: inactive
